Assay outcomes (PubChem BioAssay)
JMJD2A Tudor inh = inhibitors of human JMJD2A Tudor domain | AlphaScreen JMJD2A-Tudor / H3K4me3 peptide binding | Potency, µM (top dose mostly 114 µM), usual class: inhibitors | hit rate 4.4% among 390,000 | AID 504339; also: nearly all actives have a fitted effect of over 50% in size
TDP1 block = inhibitors of human tyrosyl-DNA phosphodiesterase TDP1; Potency, µM (doses to about 130 µM), most hits filed as inhibitors; AID 485290; hit rate 0.28% among 350,000; recombinant TDP1, AlphaScreen DNA substrate cleavage; also: nearly all actives have a fitted effect of over 40% in size
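Enzyme-compound mixtures sat 15 min at room temperature, followed by a 5 min reaction with 15 nM final substrate and 10 min with AlphaScreen beads. Recombinant human Tdp1 was used at 1 nM final.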
BAZ2B inh = inhibitors of human BAZ2B bromodomain; AID 504333; Potency, µM (titrated, usually from 114 µM), actives largely listed as inhibitors; hit rate 4.4% among 360,000; AlphaScreen BAZ2B-H3K14Ac peptide displacement; Q9UIF8; also: nearly all actives have a fitted effect of over 60% in size
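Complex of BAZ2B and biotin-H3K14Ac (50 nM apiece) forms over 30 min at RT, then faces library compounds up to 110 uM for another 30 min; AlphaScreen beads added, 20 min dark incubation, luminescence read.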
CtBP-E1A blk = CtBP/E1A binding inhibition. AlphaScreen GST-E1A/His-CtBP binding, 1536-well; active compounds read low. activity change, % (concentration not given with the values). hit rate 0.49% among 340,000; in the data active = activity change below about -65%; inconclusive = mostly about -30% to -63%
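GST-E1A and His-tagged CtBP (125 nM each as 5X stock) were preincubated with pin-transferred compound for 2 h at 37 °C in the dark, then glutathione donor and nickel acceptor beads were added for 1 h before AlphaScreen reading.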
HP1b binding inh = HP1-beta chromodomain-methylated histone interaction inhibition; P83916; AlphaScreen HP1-beta / biotin-H3K9me3 peptide binding; Potency, µM (top dose mostly 114 µM), most hits filed as inhibitors; hit rate 0.56% among 390,000; AID 540317; also: nearly all actives have a fitted effect of over 70% in size
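AlphaScreen: HP1-beta (50 nM) preformed 30 min with biotin-H3(1-18)K9me3 peptide (50 nM) in PBS pH 7.4, 0.01% Tween-20. Compound added for 30 min at RT, then streptavidin donor/nickel chelate acceptor beads (10 ug/mL) for 30 min.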
Six1-Eya2 inh = blocks human Six1 binding to Eya2 | Q15475+O00167 | AlphaScreen GST-Six1/His-Eya2 binding, biochemical; active compounds read low | activity change, % (test concentration not listed) | hit rate 0.56% among 360,000; in the data active = activity change below about -65%; inconclusive = mostly about -30% to -63%
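Compounds are tested against tagged Six1 and Eya2 proteins bridged by glutathione donor and nickel acceptor beads; after a one-hour incubation at 37 °C without light, AlphaScreen emission is recorded.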
Large screens that a line does not name were inactive. A selection: hits, their analogues and other compounds. The true share with any hit is near 5.3%. Unless noted, calls follow the shape of the dose curve; as a rule, active = well fitted inhibition curve with a large enough effect; inconclusive = small, poorly fitted or top-dose-only effect; inactive = no such curve, though single readings can be large or run the other way.

CC(=O)N1CCc2cc(Br)cc(S(=O)(=O)N3CCN(c4ccccn4)CC3)c21	JMJD2A Tudor inh 79µM, HP1b binding inh inconclusive
COc1ccccc1CNC(=O)C1CCN(C2=NS(=O)(=O)C(c3ccc(C)c(C)c3)=C2C)CC1	JMJD2A Tudor inh 56µM (no result: CtBP-E1A blk, Six1-Eya2 inh)
Cc1cccc(NC(=O)c2ccc3c(O)c(S(=O)(=O)c4ccccc4)c(=O)[nH]c3c2)c1C	JMJD2A Tudor inh inconclusive (no result: CtBP-E1A blk, Six1-Eya2 inh)
CC(C)CNC(=O)C1CCN(CC2CCCCC2)CC1	JMJD2A Tudor inh 79.4µM (no result: TDP1 block)
Clc1ccccc1CNc1nc2ccccc2c2nc(-c3cccnc3)nn12	none (no result: CtBP-E1A blk, Six1-Eya2 inh)
COc1ccccc1/C=C/CN1CCSCC1	JMJD2A Tudor inh 6.31µM, BAZ2B inh 56.2µM, HP1b binding inh inconclusive (no result: TDP1 block)
C=Cc1ccc(Cn2c(C(=O)O)c(CNCCc3ccccc3)c3ccc(C)cc32)cc1	none (no result: CtBP-E1A blk, Six1-Eya2 inh)
O=S(=O)(c1ccc(Br)cc1)c1nc(-c2cccs2)oc1SCc1ccc(F)cc1	none (no result: CtBP-E1A blk, Six1-Eya2 inh)
COc1ccc(-c2cnc(SCC(=O)Nc3cc(C)on3)n2Cc2ccco2)cc1	JMJD2A Tudor inh 50µM, BAZ2B inh 45µM, HP1b binding inh inconclusive
COc1ccccc1-c1coc2cc(OC(=O)/C=C/c3ccccc3)ccc2c1=O	CtBP-E1A blk -67.7
CCCn1c2ccccc2c2cnn(CC(=O)Nc3cc(OC)c(OC)c(OC)c3)c(=O)c21	none (no result: CtBP-E1A blk, Six1-Eya2 inh)
Cc1ccc(Cn2c(SCc3ccc(C(=O)N4CCCCCC4)cc3)nc3ccncc32)cc1	none (no result: CtBP-E1A blk, Six1-Eya2 inh)
COc1cccc(/C=C2/SC(=S)N(CC(=O)NNC(=O)c3ccccc3O)C2=O)c1	BAZ2B inh inconclusive
O=C(NCc1cccnc1)C1CC(c2ccccc2O)=NO1 (stereo not drawn)	JMJD2A Tudor inh 50.1µM, BAZ2B inh inconclusive (no result: TDP1 block)
CCN(Cc1ccccc1)c1ccccc1	none (no result: BAZ2B inh)
Cc1ccc(NC(=O)c2sc3ncn(Cc4cccc(F)c4)c(=O)c3c2C)c(Br)c1	none (no result: CtBP-E1A blk, Six1-Eya2 inh)
COc1ccc(-c2cc(C(C)=O)c(C)n2CCC(=O)NCc2ccc(F)cc2)cc1	BAZ2B inh 79.4µM (no result: CtBP-E1A blk, Six1-Eya2 inh)
Cc1nc(SCC(N)=O)c([N+](=O)[O-])[nH]1	JMJD2A Tudor inh 39.8µM
O=[N+]([O-])c1ccc(-c2nc(-c3cccs3)c(-c3cccs3)[nH]2)cc1	JMJD2A Tudor inh 20µM, HP1b binding inh inconclusive, Six1-Eya2 inh inconclusive
Cc1cc(O)ccc1Nc1nc2ccccc2nc1Nc1ccc(O)cc1C	JMJD2A Tudor inh 89.1µM, BAZ2B inh 50.1µM
Cc1ccc(-c2nc(NCc3ccco3)c3ccccc3n2)cc1	none (no result: CtBP-E1A blk)
CCc1cc2c(=O)c(-c3nc4ccccc4n3C)coc2c(CN2CCCCC2C)c1O (stereo not drawn)	BAZ2B inh 44.7µM (no result: TDP1 block)
Cn1c(CCNC(=O)c2ccccc2Cl)n[nH]c1=S	JMJD2A Tudor inh 45µM
COC(=O)CCC(=O)Nc1ccc(N=Nc2ccccc2)cc1	JMJD2A Tudor inh inconclusive, BAZ2B inh 40µM
O=C(Nc1ccc(F)c(Cl)c1)N1CCC(CN2CCOCC2)CC1	none (no result: CtBP-E1A blk, Six1-Eya2 inh)
Cn1c2ccccc2c2cc(/C=N/NC(=O)c3cc(O)cc(O)c3)ccc21	JMJD2A Tudor inh 56µM, BAZ2B inh 35µM, CtBP-E1A blk inconclusive, HP1b binding inh inconclusive, Six1-Eya2 inh inconclusive (no result: TDP1 block)
COc1cc(C(=O)N/N=C/c2ccc3c(c2)c2ccccc2n3C)ccc1O	Six1-Eya2 inh inconclusive
CC1(C)CC(=O)c2cc(C(=O)Nc3ccc(Br)cc3)c(=O)n(-c3ccc(Cl)cc3)c2C1	none (no result: TDP1 block, CtBP-E1A blk, Six1-Eya2 inh)
